Screens from PubChem BioAssay.
The list is not random: actives were taken first. Their share in the collection is about 5.2%.
GRIN3A LBD mod: NR3A (human) ligand-binding domain modulation | hit rate 2.5% among 340,000 | Tm shift relative to glycine control, % at 25 µM | NR3A LBD differential scanning fluorimetry, Tm shift; 0% = protein alone, 100% = glycine-bound protein;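 active = melting temperature shift of at least 10% of the positive control shift, at one fixed dose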
SKN-1 inh: C. elegans SKN-1 inhibition. C. elegans VP596 Pgst-4::GFP/RFP ratio, acrylamide-induced, 24 h. inhibition, % at 21.8 µM. hit rate 0.49% among 360,000;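 active = interference check ratio from 0.5 to 1.5 plus GFP to RFP signal ratio inhibition reaching or exceeding a fixed threshold, cut at about 30% in these data, passing the limit was not always enough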
esBAF inh: blocks esBAF chromatin remodeling in mouse ES cells. Bmi1-luciferase knock-in reporter, 24 h; 100% = twice the neutral-well signal. reporter increase, % at 12.5 µM. hit rate 2% among 350,000. AID 602393; in the data active = activation above about 40%;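 note: 0% = median of the plate's neutral control wells and 100% = double that signal; a rise in the Bmi1 reporter signal indicates esBAF inhibition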
NadD inh: inhibitors of Staphylococcus aureus NadD. purified NadD enzyme, colorimetric absorbance read-out. inhibition, % at 20 µM. hit rate 0.78% among 360,000. AID 602399; in the data active = inhibition above about 26%
SMARCA2 act: activators of SMARCA2 function; MG213 cells, MMTV-luciferase reporter, dexamethasone, overnight; activation, % at 9.1 µM; hit rate 1% among 370,000; AID 652017; in the data active = activation above about 7.8%;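 note: 0% = vehicle wells and 100% = reference activator wells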
Vif imaging: HIV Vif inhibition; HEK293T cells, Vif self-association by quenched fluorescence, imaging, 24 h; inhibition, % at 7.49 µM; hit rate 0.35% among 340,000; in the data active = inhibition above about 50%, passing the limit was not always enough
* marks the source's active call; other numbers are inactive results; ? = inconclusive; nt = no result given.

SMILES	GRIN3A LBD mod	SKN-1 inh	esBAF inh	NadD inh	SMARCA2 act	Vif imaging
COc1ccc(S(=O)(=O)N(C)C[C@H]2Oc3c(NC(=O)CCC(F)(F)F)cccc3C(=O)N([C@H](C)CO)C[C@@H]2C)cc1	10*	7	5	-5	1	-7
O=C(N/N=C/c1ccccn1)c1c[nH]c2ccccc12	4	-9	nt	-1	3	-12
O=C(CNC(=O)Cc1ccccc1)NCC(=O)OCC(=O)c1cccc2ccccc12	12*	17	nt	-7	-7	3
N#Cc1ccc(-c2ccc3c(c2)[C@@H]2[C@@H](CCN2C(=O)c2ccccc2F)[C@H](CO)N3)cc1	nt	nt	-3	nt	nt	nt
COc1ccc(S(=O)(=O)Nc2ccc3c(c2)C(=O)N([C@H](C)CO)C[C@H](C)[C@H](CN(C)Cc2ccc4c(c2)OCO4)OCCCC[C@@H](C)O3)cc1	nt	nt	-2	nt	nt	nt
CC(C)CC1NC(=O)N(CC(=O)Nc2ccccc2-c2ccccc2)C1=O (stereo not given)	1	0	nt	-3	0	-8
Cc1cc(C)c2[nH]c(O)c(N=Nc3ccc(C(=O)O)cc3)c2c1	4	-13	47*	-8	2	-2
Cc1[nH]nc(N=CC2=C(O)CC(C)(C)CC2=O)c1-c1ccccc1	1	5	45*	-4	-4	1
CCC(=O)Nc1nc(-c2ccccc2)ns1	-1	15	43*	3	7	-6
O=C(CN1C(=O)c2ccccc2S1(=O)=O)NCCSc1ccccc1	0	11	0	6	0	11
NC(=O)c1ccc(NCCc2cccs2)cc1	nt	-17	21	-5	6	6
CO[C@@H](CN(C)C(=O)c1ccccc1F)[C@H](C)CN([C@@H](C)CO)S(=O)(=O)c1ccccc1	nt	nt	1	nt	nt	nt
O=C(NC(=S)Nc1ccc(O)cc1)c1ccccc1Cl	16*	1	?	-10	2	0
CC(Sc1nnc2ccccn12)C(=O)Nc1ncc(Cl)cc1Cl (stereo not given)	1	2	11	1	0	-6
CCOC(=O)c1cc2nc(Nc3ccc(OC)cc3)sc2s1	15*	28	32	-9	-3	-14
Oc1ccc(N=Cc2ccc(-c3cccs3)s2)cc1	27*	5	14	-4	-4	8
CC1CCN(Cc2c(C(=O)N/N=C/c3cccc(C(F)(F)F)c3)nnn2-c2nonc2N)CC1	16*	9	-8	9	-4	-4
Clc1ccccc1/C=C/c1nc(-c2cccnc2)no1	0	39*	21	-13	2	-4
C/C(=N\NC(=O)c1c(Cl)cnn1C)c1ccc(NC(=O)c2ccc(Br)o2)cc1	14*	14	28	-2	1	5
O=C(OCC(=O)N1CCN(c2ccccc2)CC1)c1ccc2ccccc2n1	14*	1	-1	-5	5	-1
Cc1ccc(NC(=O)c2ccc(NCc3ccco3)c([N+](=O)[O-])c2)cc1Cl	15*	6	8	-2	-1	82*
CCCNC(=O)Nc1ccc2c(c1)C(=O)N(C)C[C@@H](OC)[C@@H](C)CN[C@H](C)CO2	nt	nt	2	nt	nt	nt
CC(=O)c1c(C)[nH]c(C(=O)CN2C(=O)NC(C)(c3ccc4c(c3)OCCO4)C2=O)c1C (stereo not given)	32*	-18	nt	4	1	0
COc1ccc(-n2c(C)n[nH]c2=O)cc1	-1	0	-1	7	5	24
Cc1ccc(C(=O)CCC(=O)Nc2ccc(Cl)c(S(=O)(=O)Nc3cccc(Cl)c3)c2)cc1	24*	-18	nt	7	-1	0
SMILES	GRIN3A LBD mod	SKN-1 inh	esBAF inh	NadD inh	SMARCA2 act	Vif imaging
COc1ccc(-c2[nH]c(-c3ccccc3)nc2SCC(=O)Nc2nccs2)cc1	-5	4	9	0	-2	-5
Cc1noc(C)c1NC(=O)Nc1ccc2c(c1)C(=O)N([C@@H](C)CO)C[C@H](C)[C@@H](CN(C)C(=O)Nc1c(C)noc1C)OCCCC[C@H](C)O2	nt	nt	1	nt	nt	nt
Cc1ccc(-c2ccc(CCC(=O)O)n2-c2cccc(O)c2)cc1	0	5	63*	-4	2	-4
Cc1ccc(-n2nc3c(c2NC(=O)c2ccc(S(=O)(=O)N4CCOCC4)cc2)CSC3)c(C)c1	5	13	3	34*	nt	-5
COCC#Cc1ccc2c(c1)O[C@H](CN(C)Cc1ccccn1)[C@H](C)CN([C@@H](C)CO)S2(=O)=O	nt	nt	-2	nt	nt	nt
O=C(N/N=C/c1ccc[nH]1)c1ccc([N+](=O)[O-])cc1	1	3	nt	-1	7.9*	-2
COc1cc(/C=C(\C#N)c2nc3ccccc3o2)ccc1O	15*	1	nt	0	1	-1
O=C(C[C@@H]1C[C@H]2c3cc(NC(=O)C4CCOCC4)ccc3O[C@H]2[C@@H](CO)O1)NCc1ccccn1	nt	nt	-7	nt	nt	nt
O=C(Nc1nn(Cc2ccc(Cl)cc2)cc1Br)c1ccc(COc2ccccc2Cl)o1	-4	-11	3	-2	-2	-8
COc1ccc(N(C(=O)Cc2cccs2)C(C(=O)NC2CCCC2)c2ccncc2)cc1 (stereo not given)	-2	2	16	-2	-2	10
C[C@H]1CCCCO[C@H](CN(C)S(=O)(=O)c2ccc(F)cc2)[C@@H](C)CN([C@@H](C)CO)C(=O)c2cc(NS(=O)(=O)c3ccc(F)cc3)ccc2O1	nt	nt	-1	nt	nt	nt
C[C@H]1CCCCO[C@H](CN(C)C)[C@@H](C)CN([C@@H](C)CO)C(=O)c2cc(NC(=O)c3ccncc3)ccc2O1	nt	nt	-2	nt	nt	nt
COc1ccccc1N1CCN(C(=O)CCCCCn2c(=S)[nH]c3cc4c(cc3c2=O)OCO4)CC1	nt	24	-2	13	0	64*
C[C@@H]1CN([C@H](C)CO)C(=O)Cc2cc(NS(=O)(=O)c3ccc(Cl)cc3)ccc2O[C@@H]1CN(C)S(=O)(=O)c1cccs1	nt	nt	2	nt	nt	nt
CC(C)c1ccc2[nH]c(O)c(N=NC(=O)c3cccc(S(=O)(=O)Nc4ccccc4Cl)c3)c2c1	7	10	nt	38*	1	1
Cc1cccc(C(=O)Nc2ccc(C(=O)N/N=C/c3ccc4c(c3)OCO4)cc2)c1	24*	-7	1	2	-4	15
C[C@@H]1CN([C@H](C)CO)C(=O)c2cc(NS(=O)(=O)c3cccs3)ccc2O[C@@H](C)CCCCO[C@@H]1CN(C)S(=O)(=O)c1ccc(F)cc1	nt	nt	8	nt	nt	nt
FC(F)Oc1ccc(NC(=S)Nc2ccc3cn[nH]c3c2)cc1	17*	6	nt	-4	-2	1
O=C(Cc1cccc2ccccc12)NNC(=O)c1cccs1	1	-1	9	-3	-3	30
CCN(CC)C(=O)c1c2c(nc3ccccc13)-c1ccccc1CC2	0	-3	nt	8	-4	10
CCCCC(CC)C(=O)NCCc1ccc(S(N)(=O)=O)cc1 (stereo not given)	3	-8	0	-1	0	-4
